Laboratory results: the supplement of paper PMC4840960
Counter-ions that a name gives are not always drawn. ± gives the standard deviation of the averaged measurements.

system: E18 rat cortical neuron-glia co-culture; experiment: fiber score / MBP score (myelination specific beyond OL differentiation) (ratio); higher = more myelination-specific MBP alignment; details: 1 µM; treatment time: 8 days (DIV5-DIV13)
In short: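 Library compounds were applied at 1 or 5 µM in myelination medium, DIV5 to DIV13, to primary E18 rat cortical co-cultures grown at 20,000 cells/well in 96-well plates. After 4 % paraformaldehyde fixation and MBP/Olig2/DAPI immunostaining, four 10X fields per well in duplicate wells were scored. Each value is continuous MBP fiber length per Olig2+ nucleus divided by thresholded MBP area × intensity per Olig2+ nucleus.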

| SMILES | fiber score / MBP score |
| --- | --- |
| CSc1ccc2c(c1)N(CCC1CCCCN1C)c1ccccc1S2 (configuration not stated) [Thioridazine] | 0.479 |
| C=C(CC)C(=O)c1ccc(OCC(=O)O)c(Cl)c1Cl [Ethacrynic Acid] | 2.03 |
| CC#C[C@]1(O)CC[C@H]2[C@@H]3CCC4=CC(=O)CCC4=C3[C@@H](c3ccc(N(C)C)cc3)C[C@@]21C [Mifepristone] | 0.755 |
| Cc1cccc(C)c1NC(=O)C(C)N (configuration not stated) [Tocainide] | 0.776 |
| CN1CCN(C2=Nc3cc(Cl)ccc3Nc3ccccc32)CC1 [Clozapine] | 0.395 |
| Cc1cccc(CN2CCN(C(c3ccccc3)c3ccc(Cl)cc3)CC2)c1 (configuration not stated) [Meclizine] | 0.439 |
| Nc1nc(O)c2ncn(CCC(CO)CO)c2n1 [Penciclovir] | 0.784 |
| C[C@@H]1C[C@H]2[C@@H]3CCC4=CC(=O)C=C[C@]4(C)[C@@]3(F)[C@@H](O)C[C@]2(C)[C@@]1(O)C(=O)CO [Dexamethasone] | 0.824 |
| OCCN1CCN(CCCN2c3ccccc3Sc3ccc(C(F)(F)F)cc32)CC1 [Fluphenazine] | 0.784 |
| COC(=O)C1=C(C)NC(C)=C(C(=O)OCC(C)C)C1c1ccccc1[N+](=O)[O-] (configuration not stated) [Nisoldipine] | 0.773 |
| CC1(C)O[C@@H]2C[C@H]3[C@@H]4CCC5=CC(=O)C=C[C@]5(C)[C@@]4(F)[C@@H](O)C[C@]3(C)[C@]2(C(=O)CO)O1 [Azmacort] | 0.687 |
| CNCCC(Oc1ccc(C(F)(F)F)cc1)c1ccccc1 (configuration not stated) [Fluoxetine hydrochloride] | 0.807 |
| O=c1c(O[C@@H]2O[C@H](CO)[C@H](O)[C@H](O)[C@H]2O)c(-c2ccc(O)c(O)c2)oc2cc(O)cc(O)c12 [Hyperoside] | 0.853 |
| CCc1c2c(nc3ccc(OC(=O)N4CCC(N5CCCCC5)CC4)cc13)-c1cc3c(c(=O)n1C2)COC(=O)[C@]3(O)CC [Irinotecan] | 2.03 |
| CCCCCNC(=N)N/N=C/c1c[nH]c2ccc(OC)cc12 [Tegaserod] | 0.56 |
| O=c1c(-c2ccccc2)c1-c1ccccc1 [Diphenylcyclopropenone] | 0.809 |
| CC(C)(C)NC(=O)[C@@H]1C[C@@H]2CCCC[C@@H]2CN1C[C@@H](O)[C@H](Cc1ccccc1)NC(=O)[C@H](CC(N)=O)NC(=O)c1ccc2ccccc2n1 [Saquinavir] | 0.889 |
| CN(CCCN1c2ccccc2CCc2ccccc21)CC(=O)c1ccc(Cl)cc1 [Lofepramine] | 0.564 |
| OCCN1CCN(CCCN2c3ccccc3Sc3ccc(Cl)cc32)CC1 [Perphenazine] | 0.338 |
| CC=CC(=O)N(CC)c1ccccc1C [Crotamiton] | 0.609 |
| NNCCc1ccccc1 [Phenelzine] | 0.849 ± 0.21 |
| CC(C)c1ccc2c(c1)c(SC(C)(C)C)c(CC(C)(C)C(=O)O)n2Cc1ccc(Cl)cc1 | 1.1 |
